# Data from the supplement of paper PMC12282887.
# ± gives the standard deviation of the averaged measurements.
# Tests used:
# Assay in all cases: promoter activity interaction Z-score (Lux/OD deviation from empty-vector control); higher = stronger promoter induction by the compound
# [1] = system: E. coli BW25113 acrABp lux reporter
# Summary of the method: (§1)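 In 384-well plates, 40 µl LB Lennox cultures of E. coli BW25113 with low-copy luxCDABE promoter reporters grew at 37°C. Optical density at 600 nm and light output were recorded every 30 min for 12 h, with windows of 0–8 h for wild type and 1–9 h for deletion strains, and wells under 10% of the median growth value were left out. Each value is a Z-transformed residual of growth-normalised luminescence fitted against a control.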
# [2] = system: E. coli BW25113 micFp lux reporter
# Summary of the method: as §1
# [3] = system: E. coli BW25113 ompFp lux reporter
# Summary of the method: as §1
# [4] = system: E. coli BW25113 robp lux reporter
# Summary of the method: as §1
# [5] = system: E. coli BW25113 soxSp lux reporter
# Summary of the method: as §1
# [6] = system: E. coli BW25113 tolCp lux reporter
# Summary of the method: as §1
# [7] = 0.26 µg/ml, genetic background: wild type
# [8] = 0.26 µg/ml, genetic background: ΔmarA
# [9] = 0.26 µg/ml, genetic background: Δrob
# [10] = 0.26 µg/ml, genetic background: ΔsoxS
# [11] = 0.52 µg/ml, genetic background: wild type
# [12] = 0.52 µg/ml, genetic background: ΔmarA
# [13] = 0.52 µg/ml, genetic background: Δrob
# [14] = 0.52 µg/ml, genetic background: ΔsoxS
# [15] = 1 µg/ml, genetic background: wild type
# [16] = 1 µg/ml, genetic background: ΔmarA
# [17] = 1 µg/ml, genetic background: Δrob
# [18] = 1 µg/ml, genetic background: ΔsoxS
# [19] = 2.1 µg/ml, genetic background: wild type
# [20] = 2.1 µg/ml, genetic background: ΔmarA
# [21] = 2.1 µg/ml, genetic background: Δrob
# [22] = 2.1 µg/ml, genetic background: ΔsoxS
compound,measurement,setting,value
CCC[C@@H]1C[C@@H](C(=O)N[C@@H]([C@H]2O[C@H](SC)[C@H](O)[C@@H](O)[C@H]2O)[C@H](C)Cl)N(C)C1 [Clindamycin],promoter activity interaction Z-score,[1]; [7],0.462 ± 0.13
same,promoter activity interaction Z-score,[1]; [8],0.688 ± 0.64
same,promoter activity interaction Z-score,[1]; [9],0.443 ± 0.12
same,promoter activity interaction Z-score,[1]; [10],0.20427 ± 5.4e-05
same,promoter activity interaction Z-score,[1]; [11],0.0439 ± 0.28
same,promoter activity interaction Z-score,[1]; [12],0.0236 ± 0.74
same,promoter activity interaction Z-score,[1]; [13],0.389 ± 0.16
same,promoter activity interaction Z-score,[1]; [14],0.296 ± 0.26
same,promoter activity interaction Z-score,[1]; [15],0.0522 ± 0.49
same,promoter activity interaction Z-score,[1]; [16],-0.845 ± 0.54
same,promoter activity interaction Z-score,[1]; [17],0.554 ± 0.027
same,promoter activity interaction Z-score,[1]; [18],0.424 ± 0.19
same,promoter activity interaction Z-score,[1]; [19],0.541 ± 0.29
same,promoter activity interaction Z-score,[1]; [20],-1.07 ± 0.54
same,promoter activity interaction Z-score,[1]; [21],0.386 ± 0.14
same,promoter activity interaction Z-score,[1]; [22],0.958 ± 1.2
same,promoter activity interaction Z-score,[2]; [7],0.509 ± 0.54
same,promoter activity interaction Z-score,[2]; [8],0.0727 ± 0.038
same,promoter activity interaction Z-score,[2]; [9],-0.112 ± 0.21
same,promoter activity interaction Z-score,[2]; [10],-0.295 ± 0.22
same,promoter activity interaction Z-score,[2]; [11],-0.308 ± 0.46
same,promoter activity interaction Z-score,[2]; [12],-0.109 ± 0.1
same,promoter activity interaction Z-score,[2]; [13],0.00775 ± 0.06
same,promoter activity interaction Z-score,[2]; [14],-0.12048 ± 8.2e-05
same,promoter activity interaction Z-score,[2]; [15],-0.107 ± 0.47
same,promoter activity interaction Z-score,[2]; [16],-0.106 ± 0.01
same,promoter activity interaction Z-score,[2]; [17],-0.0738 ± 0.2
same,promoter activity interaction Z-score,[2]; [18],0.189 ± 0.27
same,promoter activity interaction Z-score,[2]; [19],0.291 ± 0.71
same,promoter activity interaction Z-score,[2]; [20],-0.2694 ± 0.0025
same,promoter activity interaction Z-score,[2]; [21],0.0565 ± 0.17
same,promoter activity interaction Z-score,[2]; [22],0.457 ± 0.16
same,promoter activity interaction Z-score,[3]; [7],0.86 ± 0.48
same,promoter activity interaction Z-score,[3]; [8],0.602 ± 0.034
same,promoter activity interaction Z-score,[3]; [9],0.184 ± 0.088
same,promoter activity interaction Z-score,[3]; [10],-0.129 ± 0.28
same,promoter activity interaction Z-score,[3]; [11],0.0844 ± 0.74
same,promoter activity interaction Z-score,[3]; [12],0.364 ± 0.24
same,promoter activity interaction Z-score,[3]; [13],0.973 ± 0.091
same,promoter activity interaction Z-score,[3]; [14],0.0417 ± 0.17
same,promoter activity interaction Z-score,[3]; [15],0.629 ± 1
same,promoter activity interaction Z-score,[3]; [16],0.255 ± 0.36
same,promoter activity interaction Z-score,[3]; [17],0.164 ± 0.52
same,promoter activity interaction Z-score,[3]; [18],0.389 ± 0.074
same,promoter activity interaction Z-score,[3]; [19],1.41 ± 0.49
same,promoter activity interaction Z-score,[3]; [20],0.484 ± 0.28
same,promoter activity interaction Z-score,[3]; [21],0.877 ± 0.67
same,promoter activity interaction Z-score,[3]; [22],1.71 ± 1.1
same,promoter activity interaction Z-score,[4]; [7],0.81 ± 0.04
same,promoter activity interaction Z-score,[4]; [8],0.716 ± 0.3
same,promoter activity interaction Z-score,[4]; [9],0.204 ± 0.64
same,promoter activity interaction Z-score,[4]; [10],0.581 ± 0.019
same,promoter activity interaction Z-score,[4]; [11],0.0509 ± 0.11
same,promoter activity interaction Z-score,[4]; [12],0.27 ± 0.26
same,promoter activity interaction Z-score,[4]; [13],-0.0366 ± 0.51
same,promoter activity interaction Z-score,[4]; [14],0.513 ± 0.74
same,promoter activity interaction Z-score,[4]; [15],0.553 ± 1.1
same,promoter activity interaction Z-score,[4]; [16],0.0526 ± 0.64
same,promoter activity interaction Z-score,[4]; [17],0.0577 ± 0.99
same,promoter activity interaction Z-score,[4]; [18],0.531 ± 0.43
same,promoter activity interaction Z-score,[4]; [19],-0.23 ± 0.084
same,promoter activity interaction Z-score,[4]; [20],-0.785 ± 0.17
same,promoter activity interaction Z-score,[4]; [21],-0.582 ± 0.73
same,promoter activity interaction Z-score,[4]; [22],-0.589 ± 0.59
same,promoter activity interaction Z-score,[5]; [7],0.148 ± 0.1
same,promoter activity interaction Z-score,[5]; [8],0.331 ± 0.014
same,promoter activity interaction Z-score,[5]; [9],0.202 ± 0.053
same,promoter activity interaction Z-score,[5]; [10],0.316 ± 0.0083
same,promoter activity interaction Z-score,[5]; [11],-0.237 ± 0.079
same,promoter activity interaction Z-score,[5]; [12],0.237 ± 0.021
same,promoter activity interaction Z-score,[5]; [13],0.217 ± 0.043
same,promoter activity interaction Z-score,[5]; [14],0.23 ± 0.076
same,promoter activity interaction Z-score,[5]; [15],0.0391 ± 0.054
same,promoter activity interaction Z-score,[5]; [16],0.244 ± 0.1
same,promoter activity interaction Z-score,[5]; [17],0.0504 ± 0.034
same,promoter activity interaction Z-score,[5]; [18],0.138 ± 0.2
same,promoter activity interaction Z-score,[5]; [19],-0.0707 ± 0.029
same,promoter activity interaction Z-score,[5]; [20],0.0916 ± 0.17
same,promoter activity interaction Z-score,[5]; [21],0.0849 ± 0.32
same,promoter activity interaction Z-score,[5]; [22],0.0804 ± 0.017
same,promoter activity interaction Z-score,[6]; [7],-0.169 ± 0.35
same,promoter activity interaction Z-score,[6]; [8],0.807 ± 0.31
same,promoter activity interaction Z-score,[6]; [9],0.395 ± 0.66
same,promoter activity interaction Z-score,[6]; [10],-0.505 ± 0.044
same,promoter activity interaction Z-score,[6]; [11],0.223 ± 1
same,promoter activity interaction Z-score,[6]; [12],0.212 ± 1.3
same,promoter activity interaction Z-score,[6]; [13],0.229 ± 0.18
same,promoter activity interaction Z-score,[6]; [14],0.282 ± 0.71
same,promoter activity interaction Z-score,[6]; [15],-0.594 ± 0.74
same,promoter activity interaction Z-score,[6]; [16],0.0618 ± 0.085
same,promoter activity interaction Z-score,[6]; [17],-0.255 ± 0.54
same,promoter activity interaction Z-score,[6]; [18],0.674 ± 0.27
same,promoter activity interaction Z-score,[6]; [19],-0.385 ± 0.39
same,promoter activity interaction Z-score,[6]; [20],-0.307 ± 0.67
same,promoter activity interaction Z-score,[6]; [21],0.0932 ± 0.95
same,promoter activity interaction Z-score,[6]; [22],0.0435 ± 0.33
